According to PubChem BioAssay (NCI):
Compounds without any hit were thinned out: in the full panel of roughly 79,000, 15% have a hit. Activity calls are given as the source filed them. No stated cut-off is given here; in the data, active means growth inhibition above about 70%; inactive means the rest.

How the values were obtained:
[1] = NCI Yeast Anticancer Drug Screen. Data for the mec2-1 strain (AID 157); settings: S. cerevisiae mec2-1 strain, hits give high values
Method in brief: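 Vehicle-treated cultures served as reference for growth inhibition of compound-exposed mec2-1 yeast.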

[2] = NCI Yeast Anticancer Drug Screen. Data for the rad14 strain (AID 159);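 further: 0% = growth of vehicle-treated control cultures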; settings: S. cerevisiae rad14 strain growth inhibition, hits give high values
Method in brief: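 DNA repair-defective yeast, compound-exposed; % growth inhibition derived by comparison with vehicle-treated controls.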

[3] = NCI Yeast Anticancer Drug Screen. Data for the sgs1 mgt1 strain (AID 161);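 further: 0% = growth of cultures given vehicle only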; settings: S. cerevisiae sgs1 mgt1 strain, hits give high values
Method in brief: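 Mutant yeast exposed to compound; growth scored against vehicle-only wells.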

[4] = NCI Yeast Anticancer Drug Screen. Data for the CLN2oe strain (AID 163);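 further: 0% = growth of vehicle-only control cultures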; settings: S. cerevisiae CLN2oe strain, hits give high values
Method in brief: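 Inhibition relative to vehicle-treated yeast is reported. Cells: strain with genetic alteration in cell-cycle control, grown with compound.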

[5] = NCI Yeast Anticancer Drug Screen. Data for the cln2 rad14 strain (AID 165);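 further: 0% = growth equal to vehicle treated cultures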; settings: S. cerevisiae cln2 rad14 strain, hits give high values
Method in brief: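 Each compound was tested on cln2 rad14 yeast. Inhibition of growth was calculated against vehicle-exposed controls.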

[6] = NCI Yeast Anticancer Drug Screen. Data for the bub3 strain (AID 167); settings: S. cerevisiae bub3 mutant strain, hits give high values
Method in brief: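 In this screen, a yeast mutant lacking normal mitotic checkpoint function is challenged with compound. Relative growth versus vehicle gives the inhibition value.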

[7] = NCI Yeast Anticancer Drug Screen. Data for the wt2 strain (AID 169);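 further: 0% = growth of vehicle-treated yeast cultures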; settings: S. cerevisiae wt2 strain growth inhibition, hits give high values
Method in brief: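 Inhibition of yeast growth was determined after compound treatment, normalised to controls receiving only vehicle.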

[8] = NCI Yeast Anticancer Drug Screen. Data for the sgs1 strain (AID 173);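 further: 0% = growth of vehicle-only control cultures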; settings: S. cerevisiae sgs1 mutant, hits give high values
Method in brief: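 Screen format: yeast with repair or checkpoint alterations, compound exposure, growth read relative to vehicle.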

[9] = NCI Yeast Anticancer Drug Screen. Data for the mlh1 rad18 strain (AID 175); settings: S. cerevisiae mlh1 rad18 strain growth inhibition, hits give high values
Method in brief: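 Vehicle-treated cultures served as the reference for growth inhibition in a yeast strain carrying DNA damage repair alterations exposed to each compound.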

[10] = NCI Yeast Anticancer Drug Screen. Data for the rad18 strain (AID 177); settings: S. cerevisiae rad18 mutant growth inhibition, hits give high values
Method in brief: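 Test articles were incubated with altered yeast defective in DNA damage repair. Results are given as inhibition of growth versus vehicle.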

[11] = NCI Yeast Anticancer Drug Screen. Data for the rad52 strain (AID 147);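 further: 0% = growth of vehicle-treated control cultures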; settings: S. cerevisiae rad52 mutant growth inhibition, hits give high values
Method in brief: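 Vehicle-treated cultures served as the reference for growth inhibition of compound-exposed yeast bearing a DNA repair mutation.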

[12] = NCI Yeast Anticancer Drug Screen. Data for the wt1 strain (AID 149);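 further: 0% = growth of vehicle-treated wt1 cultures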; settings: S. cerevisiae wt1 strain (SPY 50644) growth inhibition, hits give high values
Method in brief: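 wt1 strain grown with compound or vehicle; inhibition taken from the growth difference.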

[13] = NCI Yeast Anticancer Drug Screen. Data for the rad50EPP+ strain (AID 151);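 further: 0% = growth of vehicle-treated control cultures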; settings: S. cerevisiae rad50 mutant strain, hits give high values
Method in brief: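 In this screen, rad50EPP+ yeast were exposed to compounds. Growth inhibition was scored against vehicle-treated controls.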

[14] = NCI Yeast Anticancer Drug Screen. Data for the mgt1 strain (AID 153); settings: S. cerevisiae mgt1 mutant growth inhibition, hits give high values
Method in brief: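 mgt1 strain exposed; growth vs vehicle control recorded as inhibition.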

[15] = NCI Yeast Anticancer Drug Screen. Data for the rad50 strain (AID 155);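 further: 0% = growth of vehicle-only cultures of the same strain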; settings: S. cerevisiae rad50 strain growth inhibition, hits give high values
Method in brief: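 DNA repair mutant yeast, compound exposure, growth read-out; inhibition is taken relative to vehicle.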

[16] = NCI Yeast Anticancer Drug Screen. Data for the mlh1 strain (AID 171);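 further: 0% = growth of vehicle-treated control cultures of the same strain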; settings: S. cerevisiae mlh1 strain growth inhibition, hits give high values
Method in brief: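 Vehicle-normalised growth inhibition of a repair- or checkpoint-altered yeast strain following compound treatment.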

[17] = at 5.0 µM (retest, dose inferred, filed as 0.5)
[18] = at 50.0 µM (retest, dose inferred, filed as 5.0)

Measured: growth inhibition

O=c1c2ccccc2nc(-c2ccc(Cl)cc2)n1O
active: [1]; at 11.0 µM 83% | [1]; at 33.0 µM 84% | [1]; [18] 97% | [1]; at 50.0 µM 96.7% | [1]; at 100.0 µM 88% | [2]; at 1.2 µM 98% | [2]; at 3.7 µM 98% | [2]; at 11.0 µM 98% | [2]; at 33.0 µM 98% | [2]; at 100.0 µM 98% | [3]; [18] 98% | [3]; at 50.0 µM 96.7% | [4]; at 33.0 µM 73% | [4]; at 100.0 µM 71% | [5]; [18] 84% | [5]; at 50.0 µM 87.8% | [6]; at 3.7 µM 75% | [6]; at 11.0 µM 78% | [6]; at 33.0 µM 82% | [6]; [18] 97% | [6]; at 50.0 µM 87.5% | [6]; at 100.0 µM 72% | [7]; at 1.2 µM 92% | [7]; at 3.7 µM 96% | [7]; at 11.0 µM 96% | [7]; at 33.0 µM 96% | [7]; at 100.0 µM 96% | [8]; at 1.2 µM 96% | [8]; at 3.7 µM 96% | [8]; at 11.0 µM 97% | [8]; at 33.0 µM 96% | [8]; at 100.0 µM 95% | [9]; [18] 98% | [9]; at 50.0 µM 96.1% | [10]; at 1.2 µM 94% | [10]; at 3.7 µM 96% | [10]; at 11.0 µM 97% | [10]; at 33.0 µM 96% | [10]; at 100.0 µM 95%
inactive: [1]; [17] 10% | [3]; [17] 46% | [4]; at 1.2 µM 21% | [4]; at 3.7 µM 26% | [4]; at 11.0 µM 66% | [5]; [17] -23% | [6]; at 1.2 µM 62% | [6]; [17] 23% | [9]; [17] 48%

C[n+]1c(/C=C/c2ccc(/C=N/NC(=O)c3ccc(C(=O)N/N=C/c4ccc(/C=C/c5cn6ccccc6[n+]5C)cc4)cc3)cc2)cn2ccccc21
active: [11]; at 1.2 µM 80% | [11]; at 3.7 µM 97% | [11]; at 11.0 µM 97% | [11]; at 33.0 µM 96% | [11]; at 100.0 µM 93% | [12]; at 3.7 µM 88% | [12]; at 11.0 µM 95% | [12]; at 33.0 µM 97% | [12]; at 100.0 µM 95% | [13]; at 3.7 µM 97% | [13]; at 11.0 µM 95% | [13]; at 33.0 µM 95% | [13]; at 100.0 µM 91% | [14]; at 3.7 µM 99% | [14]; at 11.0 µM 99% | [14]; at 33.0 µM 97% | [14]; at 100.0 µM 94% | [15]; at 1.2 µM 87% | [15]; at 3.7 µM 98% | [15]; [17] 79% | [15]; at 11.0 µM 97% | [15]; at 33.0 µM 95% | [15]; [18] 96% | [15]; at 50.0 µM 88.7% | [15]; at 100.0 µM 89% | [1]; at 3.7 µM 99% | [1]; [17] 92% | [1]; at 11.0 µM 98% | [1]; at 33.0 µM 97% | [1]; [18] 98% | [1]; at 50.0 µM 90.8% | [1]; at 100.0 µM 94% | [2]; at 3.7 µM 98% | [2]; at 11.0 µM 97% | [2]; at 33.0 µM 97% | [2]; at 100.0 µM 92% | [3]; [18] 98% | [3]; at 50.0 µM 85.7% | [5]; [18] 98% | [5]; at 50.0 µM 85.7% | [6]; at 3.7 µM 98% | [6]; at 11.0 µM 98% | [6]; at 33.0 µM 97% | [6]; at 50.0 µM 90.9% | [6]; at 100.0 µM 93% | [7]; at 3.7 µM 98% | [7]; at 11.0 µM 96% | [7]; at 33.0 µM 98% | [7]; at 100.0 µM 97% | [16]; at 3.7 µM 99% | [16]; at 11.0 µM 98% | [16]; at 33.0 µM 97% | [16]; at 100.0 µM 94% | [8]; at 3.7 µM 98% | [8]; at 11.0 µM 99% | [8]; at 33.0 µM 98% | [8]; at 100.0 µM 95% | [9]; [17] 90% | [9]; [18] 98% | [9]; at 50.0 µM 91.7%
inactive: [12]; at 1.2 µM 25% | [13]; at 1.2 µM 58% | [14]; at 1.2 µM 42% | [1]; at 1.2 µM 62% | [2]; at 1.2 µM 62% | [3]; [17] 64% | [5]; [17] 33% | [6]; at 1.2 µM 41% | [6]; [17] 8% | [6]; [18] 4% | [7]; at 1.2 µM 45% | [16]; at 1.2 µM 52% | [8]; at 1.2 µM 56%

CS(=O)(=O)O.[Ag]
inactive: [14]; at 1.2 µM 65% | [1]; at 1.2 µM 67% | [2]; at 1.2 µM 59% | [3]; [17] -25% | [4]; at 1.2 µM 62% | [5]; [17] 55% | [7]; at 1.2 µM 27% | [9]; at 50.0 µM 43.8%
active: [11]; at 1.2 µM 72% | [11]; at 3.7 µM 99% | [11]; at 11.0 µM 99% | [11]; at 33.0 µM 99% | [11]; at 100.0 µM 98% | [12]; at 1.2 µM 77% | [12]; at 3.7 µM 99% | [12]; at 11.0 µM 99% | [12]; at 33.0 µM 99% | [12]; at 100.0 µM 98% | [13]; at 1.2 µM 92% | [13]; at 3.7 µM 99% | [13]; at 11.0 µM 100% | [13]; at 33.0 µM 99% | [13]; at 100.0 µM 98% | [14]; at 3.7 µM 99% | [14]; at 11.0 µM 99% | [14]; at 33.0 µM 99% | [14]; at 100.0 µM 98% | [15]; at 1.2 µM 71% | [15]; at 3.7 µM 99% | [15]; [17] 100% | [15]; at 11.0 µM 99% | [15]; at 33.0 µM 99% | [15]; [18] 100% | [15]; at 50.0 µM 91.5% | [15]; at 100.0 µM 98% | [1]; at 3.7 µM 99% | [1]; [17] 100% | [1]; at 11.0 µM 100% | [1]; at 33.0 µM 99% | [1]; [18] 98% | [1]; at 50.0 µM 92.5% | [1]; at 100.0 µM 98% | [2]; at 3.7 µM 99% | [2]; at 11.0 µM 98% | [2]; at 33.0 µM 98% | [2]; at 100.0 µM 97% | [3]; [18] 99% | [3]; at 50.0 µM 93.5% | [4]; at 3.7 µM 99% | [4]; at 11.0 µM 98% | [4]; at 33.0 µM 99% | [4]; at 100.0 µM 98% | [5]; [18] 98% | [5]; at 50.0 µM 92.2% | [7]; at 3.7 µM 99% | [7]; at 11.0 µM 98% | [7]; at 33.0 µM 99% | [7]; at 100.0 µM 98% | [16]; at 1.2 µM 89% | [16]; at 3.7 µM 100% | [16]; at 11.0 µM 99% | [16]; at 33.0 µM 99% | [16]; at 100.0 µM 98% | [9]; [17] 100% | [9]; [18] 100% | [10]; at 1.2 µM 76% | [10]; at 3.7 µM 100% | [10]; at 11.0 µM 99% | [10]; at 33.0 µM 99% | [10]; at 100.0 µM 98%
